The source of these data is ChEMBL document CHEMBL1961873, “Compounds: GSK PKIS; Assays: Nanosyn kinase panel” (2012).

Where “and” joins values, the source holds several entries; their conditions need not be identical. Equal values may be shown once.
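Further: enzyme tested as the CDK4–cyclin D complex, with the value reported as mean percent inhibition.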

The target in this assay is Cyclin-dependent kinase 4 (Homo sapiens) (UniProt P11802). The following applies: at 1 µM.
Cyclin-dependent kinase 4 (Homo sapiens), sequence (P11802 whole entry): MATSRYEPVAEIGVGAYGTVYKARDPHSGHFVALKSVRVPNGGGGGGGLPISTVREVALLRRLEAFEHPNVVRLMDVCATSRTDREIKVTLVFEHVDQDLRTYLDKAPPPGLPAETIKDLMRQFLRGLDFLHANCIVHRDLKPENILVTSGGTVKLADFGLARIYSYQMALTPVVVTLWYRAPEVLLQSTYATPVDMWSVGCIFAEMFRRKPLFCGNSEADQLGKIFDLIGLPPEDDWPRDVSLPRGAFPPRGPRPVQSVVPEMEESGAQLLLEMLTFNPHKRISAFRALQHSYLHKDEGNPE
What is called inhibition is the relative decrease from the control value, in per cent. Read a low inhibition as a response near the control. The compound `Cc1cc(O)cc(C)c1/C=C/c1cncc(C(N)=O)c1` displayed an inhibition of 3.26%.

`CC1=C(C(=O)Nc2ccc3[nH]ncc3c2)C(c2ccc(F)cc2)N=C(c2ccc(C(F)(F)F)nc2)N1` (stereo not given) had an inhibition of 2.07%.

Compound `COc1c(C(N)=O)cc(-c2ccc(Cl)cc2)cc1-c1ccc(S(N)(=O)=O)cc1` registered an inhibition of 3.06%.

Regarding `Cc1cc(O)cc(C)c1/C=C/c1cncc(C(=O)OC(C)(C)C)c1`, the inhibition was found to be 3.59%.

With `COc1ccc(Nc2ncc(-c3ccccc3)o2)cc1OC`, the inhibition amounted to 14%.

For `Fc1ccc(Nc2nccc(-c3c(-c4ccc(C(F)(F)F)cc4)nn4ncccc34)n2)cc1F`, the inhibition is 2.36%.

`O=C(O[C@H]1CN[C@H](C#Cc2cc3ncnc(Nc4ccc(OCc5cccc(F)c5)c(Cl)c4)c3s2)C1)N1CCOCC1`: the inhibition was 2.33%.

Regarding `COc1ccc2ncn(-c3cc(O[C@H](C)c4ccccc4C(F)(F)F)c(C(N)=O)s3)c2c1`, the inhibition came to 2.89%.

Compound `CNC(=O)c1ncccc1Nc1nc(Nc2cc3c(cc2OC)CCCN3C(=O)CN(C)C)nc2[nH]ccc12` registered an inhibition of 11.4%.

On to `COc1ccccc1-c1cc(/C=C2\C(=O)Nc3ncc(Br)cc32)cc(Br)c1O`, for which the inhibition was found to be 7.62%.

Take `c1cnn2ncc(-c3ccnc(NCCCN4CCOCC4)n3)c2c1`: the inhibition was found to be 7.97%.

`CCCNc1cccc(-n2ncc3c(N/N=C/c4ccncc4)ncnc32)c1` registered an inhibition of 9.54%.

In turn, `OCCCNc1nccc(-c2c(-c3ccc(F)cc3)nn3cc(C(F)(F)F)ccc23)n1` had an inhibition of 3.36%.

`CS(=O)(=O)Nc1ccc(-c2ccc3c(NC(=O)C4CC4)n[nH]c3c2)cc1` yielded an inhibition of 6.78%.

Turning to `CN1CCC(C(=O)Nc2n[nH]c3nc(-c4ccc(O)cc4)c(Br)cc23)CC1`, the inhibition was 76.6% and 78.3%.
